# Bioassay records as filed in PubChem BioAssay.
# HCMV inh – blocks human cytomegalovirus replication | HFF cells, HCMV-luciferase reporter, 72 h; stronger effect = lower value | activity change, negative = inhibition, % at 57.5 µM | actives 4.5% (n = 410,000); in the data active = activity change below about -60%; inconclusive = no clear call, values can overlap the other calls; inactive = above about -39%
#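 After 16 h attachment at 37C, HFF cells received test compound and HCMV-luciferase (1 PFU/cell); reporter luminescence read 72 h later, data normalized against buffer-only and known inhibitor Salinomycin.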
# HCV inh – blocks hepatitis C virus; Huh7.5.1 HCVcc-Cre infection, luciferase reporter, 44 h; Potency, µM (doses to about 41.8 µM), without a hit: at the highest dose activity change, negative = inhibition, hits mostly inhibitors; actives 3.4% (n = 340,000); active = well fitted inhibition curve with a large enough effect; inconclusive = small, poorly fitted or top-dose-only effect, or another doubt; inactive = no such curve, though single readings can be large or run the other way; note: potency is the fitted concentration of half-maximal effect
#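 Compounds are dispensed onto cells plated 4 h earlier at 1,000 per well, with HCVcc-Cre virus (about 0.5 moi) added next. Following 44 h of culture, luminescent signal is measured for 15 sec after 15 min with substrate at room temperature.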
# FMDV antiviral – blocks foot and mouth disease virus | FMDV antiviral cell-based qHTS | Potency, µM (top dose mostly 57.9 µM), without a hit: at the top dose activity change, negative = inhibition, hits mostly inhibitors | actives 1.2% (n = 410,000); calls by dose curve; tested in HEK293T cells; note: read-out not given here; potency is the fitted concentration of half-maximal effect; nearly all actives have a fitted effect of over 45% in size
# Lassa entry inh – Lassa virus entry inhibition | Lassa virus pseudotype entry inhibition, cell reporter | Potency, µM (series often up to 37.9 µM), without a hit: at the top dose activity change, negative = inhibition, actives largely listed as inhibitors | actives 1.2% (n = 300,000); calls by dose curve; tested in HEK293 cells; note: potency is the fitted concentration of half-maximal effect; nearly all actives have a fitted effect of over 50% in size
# MARV entry inh – Marburg virus entry inhibition. Marburg virus pseudotyped entry inhibition, cell reporter. Potency, µM (top dose mostly 37.8 µM), for the others: at the highest dose activity change, negative = inhibition, hits mostly inhibitors. actives 1.8% (n = 300,000); calls by dose curve; tested in HEK293 cells; note: potency is the fitted concentration of half-maximal effect
# * hit, by the source's call; u = inconclusive; x = no result shown; [ ] = another dose, or the depositor's remark. Hits are enriched below; roughly 7.9% of the tested compounds scored in any of these assays. % is set by controls: 0 for no effect and ±100 for the full control effect.
SMILES,HCMV inh,HCV inh,FMDV antiviral,Lassa entry inh,MARV entry inh
COC(=O)[C@@]12Cc3ccccc3[C@H]1C[C@H](C)[C@@H](C)N2C(=O)C(F)(F)F,x,x,x,x,3%[14.2 µM]
CC(=O)N1CCN(c2cc(-c3ccccc3)nc3cc(-c4cccc(Cl)c4)nn23)CC1,-89*,x,18µM*,x,x
Cc1ccc2nc(-c3cccc(Cl)c3)c(Nc3ccc4c(c3)OCO4)n2c1,27,x,31%,16%[46.1 µM],2%[46.1 µM]
COc1ccc(CN(C(=O)CSc2nnc(-c3ccccc3C)o2)c2ccc(F)cc2)cc1,-75*,-6%,u,-17%,u
O=C(Nc1ccn(Cc2ccccc2F)n1)c1ccc(COc2cccc(Br)c2)cc1,27,u,0%,u,8.9µM*
O=C(Cn1c(=O)c(=O)n(Cc2ccccc2)c2ccc(Cl)cc21)Nc1cccc(F)c1,45,u,-7%,u,0.79µM*
COc1ccc(CN2CCOc3ccc(C(O)c4cccnc4)cc3C2)cc1 (stereo not drawn),x,x,-18%,x,x
S=C1Nc2ccccc2CS1,20,x,-4%,x,x
COc1ccc(C=CC(=O)C=CC=Cc2ccccc2)cc1,19,u,-10%,u,u
Oc1c(CN2CCOCC2)ccc2ccccc12,-8,-14%,1%,-1%[46.1 µM],5%[46.1 µM]
O=C(NCC(O)c1ccc2ccccc2c1)c1c(F)cccc1F (stereo not drawn),-1,-3%,5%,6%[46.1 µM],0%[46.1 µM]
CC(C)C[C@H](NC(=O)c1nc[nH]c1C(=O)N[C@@H](CC(C)C)C(=O)OC(C)(C)C)C(=O)OC(C)(C)C,-23,u,40µM*,x,x
Cc1cccc(OCCN2C(=O)C(=O)c3cc(C)ccc32)c1,-89*,u,7%,u,u
CN1CCN(C(c2cccc(C(F)(F)F)c2)c2nnnn2Cc2ccccc2)CC1 (stereo not drawn),-7,u,x,u,15µM*
CC1=C(/C=C/C(C)=C/C=C/C(C)=C/C(=O)Nc2ccc(O)cc2)C(C)(C)CCC1,-77*,6.3µM*,u,10µM*,u
COc1cc(NC(=O)c2cc3ccccc3cc2O)c(OC)cc1Cl,-101*,10µM*,13µM*,x,x
CN1CC(C(=O)c2cccc(C(F)(F)F)c2)C(c2ccc(Cl)cc2)C1 (stereo not drawn),-72*,-17%,u,u,u
CCOC(=O)C(C)Sc1nc(-c2ccccn2)ncc1OC (stereo not drawn),-21,u,4%,-15%,u
Cc1ccc(C)c(S(=O)(=O)N2CCCCC2CCNC(=O)C(=O)NCc2ccco2)c1 (stereo not drawn),-33,11µM*,u,-25%,u
O=C(Nc1ccccc1Br)C1CC(=O)N(c2ccc3c4c(cccc24)CC3)C1 (stereo not drawn),-29,u,-3%,u,10µM*
Nc1ncnc2c1nc(Br)n2[C@@H]1O[C@@H]2COP(=O)(O)O[C@H]2[C@H]1O,-76*,29%,-1%,x,x
Cc1cccc(-c2noc(CN(C3CCCCC3)S(=O)(=O)c3ccc(F)cc3)n2)c1,-39,x,10%,1%[46.1 µM],12%[46.1 µM]
COc1ccc(-n2c(C)cc(C(=O)COC(=O)c3ccc(O)cc3O)c2C)cc1,-81*,10µM*,-24%,x,x
Cc1ccc(NC(=O)c2cc([N+](=O)[O-])ccc2N2CCOCC2)cc1C,u,-22%,2%,-14%[46.1 µM],7.1µM*
Cc1oc(C(C)(C)C)cc1C(=O)NCc1ccc2c(c1)OCO2,12,-21%,6%,-12%[46.1 µM],-23%[46.1 µM]
SMILES,HCMV inh,HCV inh,FMDV antiviral,Lassa entry inh,MARV entry inh
Cc1nc2c(OCc3ccc(OC(F)F)cc3)cccn2c1N(C)C(=O)CCC1CCCC1,-23,x,25µM*,x,x
Cc1cc(N(C)Cc2ccccc2)nc(-c2ccccc2)n1,58,10µM*,-14%,2%,u
CCCn1c(O)c(/C=C2\C=NN=C2c2ccccc2)sc1=S,-40,10µM*,-9%,u,u
COc1ccccc1NC(=O)COC(=O)c1cc2ccccc2cc1O,0,6%,-2%,x,x
COc1ccc(CC(=O)NNC(=O)c2cnccn2)cc1,11,10%,-5%,2%,3%
COC(=O)c1c(NC(=O)Cc2ccccc2)sc(C)c1C,-12,u,-14%,13%,7%
Cc1ccc(S(=O)(=O)c2nnn3c2nc(N2CCN(c4cccc(C)c4C)CC2)c2ccccc23)cc1C,0,x,0%,8%[46.1 µM],x
C=CCN1C(=O)c2ccc(C(=O)N3CCC(C(N)=O)CC3)cc2C1=O,-86*,11%,-25%,x,x
CCCN1CCN(CCCNC(=O)c2cc3c(Cl)nc4ccccc4c3s2)CC1,-80*,x,-20%,3%[46.1 µM],u
COc1ccc(NC(=O)CSc2c3c(nc4cc(Cl)ccc24)CCCC3)cc1OC,55,u,u,u,u
Cc1cccc(NC(=O)CSc2nncn2C)c1,6,x,1%,21%[46.1 µM],-4%[46.1 µM]
N#C/C(=C\c1ccccc1[N+](=O)[O-])C(=O)NC1CCCCC1,83,-6%,35µM*,u,u
O=C(O)CC1NCCc2ccccc21 (stereo not drawn),-8,14%,7%,x,-3%
CCCOc1ccc2c(c1)C(=NN=C(N)N)c1cc(OCCC)ccc1-2,39,11µM*,-1%,u,u
CC(CN1CCOCC1)OC(=O)Cc1ccc(Cl)cc1 (stereo not drawn),7,0%,4%,-12%,-5%[46.1 µM]
CC(=O)Oc1ccccc1C(=O)NC(C)CCc1ccccc1 (stereo not drawn),-9,u,25µM*,-9%,-30%
CCOc1ccc(CC(=O)NCCc2sc3nc(-c4ccc(F)cc4)nn3c2C)cc1,38,x,-22%,-13%[46.1 µM],x
O=C(O)c1ccc(CSC2CCCCC2)cc1,-23,20%,3%,7%[46.1 µM],12%[46.1 µM]
COCCCNC(=O)c1cc(Sc2nnc(C)s2)nc2ccccc12,60,-27%,-14%,0%,11%
CC1(C)Oc2ccc3ccc(=O)oc3c2/C(=C/N)C1=O,6,-17%,-22%,8%,u
Brc1ccc(CN2CCCc3nc(-c4ccccc4)ccc32)cc1,-81*,x,x,x,x
CC1Cc2cc(S(=O)(=O)N3CCN(c4ccc(Cl)cc4)CC3)ccc2N1C(=O)C1CC1 (stereo not drawn),-26,6.3µM*,u,u,u
